Sampled rows, rich in hits. Any-hit rate of the full collection: about 4.7%.
HSF-1 act – HSF-1 activators, primary screen, NIH3T3-HGL cells, MG132 stress, luminescence, single point. NIH3T3-HGL HSF-1 luciferase reporter, 8 h; 100% = twice DMSO control signal. activation, % at 9 µM. actives 1.7% (n = 300,000);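 active = mean replicate activation of at least 50% with a set share of replicates each reaching 50%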;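 note: 0% = median of the neutral control wells and 100% = twice that signal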
HSF1 inh – HSF1 inhibitors in luciferase reporter cells, primary screen, cell-based, NIH3T3, luminescence. actives 0.77% (n = 300,000). NIH3T3-HGL HSE-luciferase, MG132-induced, luminescence 8 h; stronger effect = lower value. activity change, negative = inhibition, % at 7.5 µM (by protocol). AID 2098, 2009;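 active = more than half of replicate wells show activity change below -50%, luminescence cut by over half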;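 note: luciferase reports HSF-1 transcriptional activity via heat shock element; 0% = median of DMSO wells and -100% = zero luminescence signal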
EBV LMP1 NFkB – EBV LMP1-driven NF-kappaB luciferase reporter inhibitors, primary screen, cell-based, luminescence, single point | inhibition, % at 12.5 µM | actives 0.69% (n = 350,000) | LMP1-induced NF-kappaB luciferase reporter cells | AID 504558, 2011; in the data active = inhibition above about 41%;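 note: 0% = neutral control wells and 100% = reference inhibitor control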
HSP90 refold inh – HSP90 inhibitors, primary screen, cell lysate, luminescence. Heat shock protein HSP 90 (rabbit reticulocyte lysate; luciferase refolding). actives 0.91% (n = 290,000). Rabbit reticulocyte lysate, luciferase refolding luminescence, 3 h. inhibition, % at 5.6 µM;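 active = inhibition above the screen-wide mean plus 3 SD, computed separately per campaign, cut at about 16% in these data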;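 note: 0% = DMSO wells and 100% = 60 µM geldanamycin wells; inhibitors lower the luminescence because luciferase stays unfolded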
TWEAK Fn14 block – inhibitors of TWEAK-Fn14 signaling, primary screen, luciferase reporter cells, uHTS; TWEAK-stimulated Fn14 reporter cells, luciferase luminescence, 8 h; inhibition, % at 10 µM; actives 2% (n = 360,000); AID 1159606, 2016; in the data active = inhibition above about 50%
TROY NFkB inh – inhibitors of TROY-driven NF-kB signaling, primary screen, Q293 LMP1-TROYcd cells, NF-kB luciferase, uHTS; Q293 LMP1-TROYcd NF-kB luciferase reporter, 4 h; inhibition, % at 10 µM; actives 0.98% (n = 360,000); AID 1347056, 2019;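 active = compounds whose plate-normalised and pattern-corrected inhibition of the luciferase reporter signal at the single screening dose is 50% or more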
Starred values were filed as active, the others as inactive; ! = not confirmed by another sample.

`COc1ccc(NCc2nnc(SCC(=O)Nc3cc(C(F)(F)F)ccc3Cl)o2)cc1` gave HSF-1 act -67.4, HSF1 inh -59.7*, EBV LMP1 NFkB -4.5, HSP90 refold inh 4.5, TWEAK Fn14 block 2.8 and TROY NFkB inh -4.3.
For Cc1ccc(S(=O)(=O)N2CCN(S(C)(=O)=O)C2)cc1 the results were HSF-1 act -70.1, HSF1 inh -62.5*, EBV LMP1 NFkB 3.4, HSP90 refold inh 0.5, TWEAK Fn14 block 15.6 and TROY NFkB inh -10.1.
`Cc1ccc(-c2noc(CCC(=O)NCC3CCCO3)n2)cc1` (stereo not given) gave HSF-1 act 17.1, HSF1 inh -5.4, EBV LMP1 NFkB 6.6, HSP90 refold inh 1.6, TWEAK Fn14 block 14.8 and TROY NFkB inh -26.4.
`COCCNC(=O)C1(C)CCCN(C(=O)c2cc(F)ccc2C)C1` (stereo not given) gave TWEAK Fn14 block 6.7 and TROY NFkB inh 3.6.
OC(COc1ccc2cc(Br)ccc2c1)CN1CCCC1 (stereo not given) was read as HSF-1 act -23.4, HSF1 inh -14.5, EBV LMP1 NFkB -13.2, HSP90 refold inh 4.6, TWEAK Fn14 block 51.0* and TROY NFkB inh 55.5*.
COC(CNC(=O)C(=O)NCC1OCCN1C(=O)c1ccc(Cl)cc1)OC (stereo not given) was read as HSF-1 act -18.3, HSF1 inh -8.7, EBV LMP1 NFkB 0.8, HSP90 refold inh 2.5, TWEAK Fn14 block -4.1 and TROY NFkB inh 5.8.
COc1ccccc1NC(=O)CCCC(=O)OCC(F)(F)C(F)F was read as HSF-1 act -29.3, HSF1 inh -18.1, EBV LMP1 NFkB -6.3, HSP90 refold inh -0.7, TWEAK Fn14 block 62.7* and TROY NFkB inh 2.1.
COc1cc(NC(=O)c2cc3c(C)nc4ccccc4c3o2)cc(OC)c1OC was read as HSF-1 act -52.3, HSF1 inh -51.2*, EBV LMP1 NFkB -2.6, HSP90 refold inh 0.0, TWEAK Fn14 block 11.6 and TROY NFkB inh 0.4.
`CC(C)(C)c1cc(C(c2cccnc2)N2CCN(CCO)CC2)cc(C(C)(C)C)c1O` (stereo not given) gave HSF-1 act 76.0*, HSF1 inh 62.5, EBV LMP1 NFkB -4.0, HSP90 refold inh -1.9, TWEAK Fn14 block 41.8 and TROY NFkB inh 9.3.
Screening COc1cc(/C=N/NC(=O)c2cc(C3CC3)[nH]n2)ccc1O returned HSF-1 act 4.6, HSF1 inh 2.2, EBV LMP1 NFkB -4.4, HSP90 refold inh -0.6, TWEAK Fn14 block -1.6 and TROY NFkB inh -0.9.
CC(C)(C)OC(=O)N(CCc1ccccc1)Cc1ccccc1OCc1cccc(NC(=O)C2CCCC2)c1 was read as EBV LMP1 NFkB 2.9, TWEAK Fn14 block -7.6 and TROY NFkB inh -7.4.
Screening Cc1onc(-c2ccccc2)c1NC(=O)OC(C)c1cccnc1 (stereo not given) returned EBV LMP1 NFkB -2.0, TWEAK Fn14 block 86.8* and TROY NFkB inh -12.4.
Screening FC(F)(F)c1nc(-c2cccs2)ncc1-c1nnnn1-c1ccc(Cl)cc1 returned HSF-1 act -15.2, HSF1 inh -12.4, EBV LMP1 NFkB 24.6, HSP90 refold inh 2.7, TWEAK Fn14 block 98.7* and TROY NFkB inh 66.4*.
Screening CCN(CC)S(=O)(=O)c1cccc(NC(=O)/C=C/c2ccc([N+](=O)[O-])cc2)c1 returned HSF-1 act 69.9*, HSF1 inh 13.8, EBV LMP1 NFkB -12.5, HSP90 refold inh -1.1, TWEAK Fn14 block -8.1 and TROY NFkB inh 25.9.
For CCC/C=C/c1ccc(CN2C(C(C)C)C(=O)N(Cc3cn(Cc4ccco4)nn3)CCS2(=O)=O)cc1 (stereo not given) the results were EBV LMP1 NFkB -1.2, TWEAK Fn14 block 12.7 and TROY NFkB inh -5.7.
Screening CCCCCC(NC(=O)C1CCN(C(=O)[C@@H](NS(=O)(=O)c2ccc(C)cc2)C(C)C)CC1)C(=O)O (stereo not given in full) returned HSF-1 act -5.5, HSF1 inh 0.3, EBV LMP1 NFkB -5.1, HSP90 refold inh -3.0, TWEAK Fn14 block -2.2 and TROY NFkB inh -11.4.
`Cc1ccc(-c2csc(C(O)c3ccccc3)n2)cc1C` (stereo not given) gave TWEAK Fn14 block -40.0 and TROY NFkB inh -27.4.
Screening CCOc1ccccc1-c1nc(-c2ccc(C)nc2OC)no1 returned HSF-1 act 62.1*, HSF1 inh 22.6, EBV LMP1 NFkB -50.3, HSP90 refold inh -2.6, TWEAK Fn14 block 3.7 and TROY NFkB inh -75.9.
COc1ccc(CN2C[C@@H](CO)O[C@@H](n3cnc4c(NCCN(C)C)ncnc43)C2)cc1 was read as TWEAK Fn14 block -35.2 and TROY NFkB inh -13.2.
`COc1ccc(C(=O)Nc2cc(C(C)=O)c(/C=C/N(C)C)oc2=O)cc1` gave HSF-1 act 30.5, HSF1 inh 10.2, EBV LMP1 NFkB -2.0, HSP90 refold inh -3.1, TWEAK Fn14 block -13.4 and TROY NFkB inh 47.7.
For COc1ccccc1-c1ccc(SCC(=O)Nc2cc(C)on2)nn1 the results were HSF-1 act 60.2*, HSF1 inh 39.0, EBV LMP1 NFkB 1.6, HSP90 refold inh 2.7, TWEAK Fn14 block -2.5 and TROY NFkB inh 6.8.
For O=C1/C(=C\c2ccccc2)CN(C(=O)CCN2CCCCC2)C/C1=C/c1ccccc1 the results were HSF-1 act 10.5, HSF1 inh 10.5, EBV LMP1 NFkB -32.0, TWEAK Fn14 block 105.9* and TROY NFkB inh 68.6*.
For CCOc1ccc(Cl)cc1-c1cc(C(=O)NCc2cc(C(F)(F)F)cc(C(F)(F)F)c2)[nH]n1 the results were TWEAK Fn14 block 23.7 and TROY NFkB inh 35.1.
Cc1cc(C)c(C(=O)/C=C/c2cccs2)c(=O)[nH]1 was read as HSF-1 act 3.0, HSF1 inh 9.5, EBV LMP1 NFkB 12.2, HSP90 refold inh 1.1, TWEAK Fn14 block 46.0 and TROY NFkB inh 10.1.
`COc1ccc(N2CCN(c3ncnc4c3cnn4-c3ccc(C)cc3C)CC2)cc1` gave HSF-1 act 76.6*, HSF1 inh 47.4, EBV LMP1 NFkB 12.2, HSP90 refold inh -0.3, TWEAK Fn14 block 68.1* and TROY NFkB inh 44.3.
`Cc1[nH]c2ccccc2c1C(C[N+](=O)[O-])c1cccs1` (stereo not given) gave HSF-1 act -79.5, HSF1 inh -74.7*, EBV LMP1 NFkB -11.4, HSP90 refold inh -1.8, TWEAK Fn14 block 5.1 and TROY NFkB inh 4.5.
Screening COc1ccc(C=C(C(=O)c2ccccc2)C(=O)c2ccccc2)cc1 returned TWEAK Fn14 block 51.7* and TROY NFkB inh -20.2.
For COc1ccc(-c2nn(-c3ccccc3)cc2/C=C(\C#N)C(N)=O)cc1[N+](=O)[O-] the results were HSF-1 act 2.2, HSF1 inh 2.4, EBV LMP1 NFkB 6.5, HSP90 refold inh 0.1, TWEAK Fn14 block 8.4 and TROY NFkB inh -1.1.
Screening Cc1nc(SCC(=O)Nc2ccc(S(=O)(=O)N3CCOCC3)cc2)c2c(C)c(C)sc2n1 returned EBV LMP1 NFkB 36.0, TWEAK Fn14 block 27.5 and TROY NFkB inh 51.2*.
Screening COc1cc(OC)cc(C(=O)NCC(=O)OCc2cc(=O)oc3cc(OC)ccc23)c1 returned HSF-1 act 13.3, HSF1 inh 0.3, EBV LMP1 NFkB -9.2, HSP90 refold inh -2.7, TWEAK Fn14 block -24.6 and TROY NFkB inh 19.2.
Cc1cc(C)cc(CC(=O)N2CCC2(C)C(=O)NS(=O)(=O)Cc2ccccc2)c1 (stereo not given) was read as TWEAK Fn14 block 2.3 and TROY NFkB inh -20.1.

Screening results from PubChem.
